PfHsp40 rescue = restores yeast growth despite PfHsp40 toxicity; 340,000 tested, 0.68% active; growth rescue, % at 12.5 µM; S. cerevisiae expressing PfHsp40, growth rescue, ATP luminescence; in the data active = growth rescue above about 28%, passing the limit was not always enough; inconclusive = no clear call, values can overlap the other calls;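 note: yeast W303a lacking pdr1 and pdr3 grown in galactose medium; growth measured after three days at 30 °C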
Mtb betalactam = beta-lactam sensitization of Mtb H37Rv; M. tuberculosis H37Rv growth with meropenem, percent inhibition; inhibition, % at 25 µM; 330,000 tested, 0.27% active; call rule not given here;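 note: growth measured after seven days incubation then overnight dye step; 0% = bacteria only wells and 100% = bacteria with antibiotic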
RecA intein inh = Mtb RecA intein splicing inhibition; P9WHJ3; cell-free RecA intein splicing, fluorescence; inhibition, % (concentration not given with the values); 290,000 tested, 0.75% active; AID 2221; in the data active = inhibition above about 30%; inconclusive = no clear call, values can overlap the other calls;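 note: 0% = vehicle wells and 100% = reference inhibitor control wells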
Target sequence (P9WHJ3 whole entry, looked up): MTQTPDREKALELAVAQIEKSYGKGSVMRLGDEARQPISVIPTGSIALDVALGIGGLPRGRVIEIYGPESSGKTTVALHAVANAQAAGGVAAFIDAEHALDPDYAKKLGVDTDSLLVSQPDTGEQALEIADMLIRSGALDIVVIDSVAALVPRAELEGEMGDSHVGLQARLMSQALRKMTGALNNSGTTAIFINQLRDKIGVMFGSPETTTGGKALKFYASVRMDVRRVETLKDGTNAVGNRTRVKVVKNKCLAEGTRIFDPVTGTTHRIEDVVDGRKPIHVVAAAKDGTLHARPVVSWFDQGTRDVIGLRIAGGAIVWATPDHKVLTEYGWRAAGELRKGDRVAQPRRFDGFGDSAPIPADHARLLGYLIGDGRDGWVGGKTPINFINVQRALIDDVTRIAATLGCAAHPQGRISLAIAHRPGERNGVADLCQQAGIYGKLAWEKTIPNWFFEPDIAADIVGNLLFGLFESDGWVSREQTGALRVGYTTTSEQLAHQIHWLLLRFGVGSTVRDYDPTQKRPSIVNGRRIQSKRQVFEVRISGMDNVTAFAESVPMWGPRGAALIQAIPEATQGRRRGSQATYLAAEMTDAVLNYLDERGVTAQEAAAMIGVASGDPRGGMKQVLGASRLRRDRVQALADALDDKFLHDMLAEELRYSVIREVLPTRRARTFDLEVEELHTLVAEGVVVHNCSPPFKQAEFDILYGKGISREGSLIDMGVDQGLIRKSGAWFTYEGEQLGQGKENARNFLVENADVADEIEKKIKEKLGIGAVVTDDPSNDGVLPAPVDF
CCHF vOTU inh = CCHFV vOTU protease inhibition; AID 651958; inhibition, % at 11.5 µM; Pep-AMC fluorescence; 370,000 tested, 0.55% active; in the data active = inhibition above about 30%; note: 0% = vehicle wells with enzyme and 100% = no enzyme wells
Mtb hypoxia inh = reduces hypoxia-regulated biosensor signal in M. tuberculosis | M. tuberculosis hypoxia-regulated fluorescent reporter, fluorescence | fluorescence inhibition, % (no concentration beside the values) | 300,000 tested, 0.1% active; in the data active = fluorescence inhibition mostly above about 23%, no sharp cut-off; inactive = mostly below about 17%
* hit, by the source's call; u = inconclusive; x = not tested or not shown. Only some compounds are listed: those with a hit (about 1.7% of all), similar ones and a draw of the others.

SMILES	PfHsp40 rescue	Mtb betalactam	RecA intein inh	CCHF vOTU inh	Mtb hypoxia inh
Cc1ccc(C(=O)NCCN2C3=NCC(C)N3CC2Cc2ccc(O)cc2)cc1Br (stereo unspecified)	x	x	x	x	2
O=C(COC(=O)c1ccc(Cl)nc1)Nc1cc(S(=O)(=O)N2CCCCC2)ccc1Cl	173*	1	3	-1	9
Cc1cccc(Cn2c(N3CCN(C)CC3)nc3c2c(=O)[nH]c(=O)n3C)c1	1	-3	-1	4	16
COc1ccc(NC(=O)Nc2nc3c(s2)CCCC3)cc1	56*	9	2	-6	3
COc1ccc(CCC(=O)Nc2c(-c3ccc(N(C)C)cc3)[nH][nH]c2=O)cc1	x	x	x	109*	x
Oc1c(Br)cc(-c2ccccc2)cc1Br	580*	x	x	15	18
Cc1ccc(NC2=C(Cl)C(=O)OC2OC(=O)c2ccc(C)cc2)cc1 (stereo unspecified)	3	58	16	14	14
CCN1CCN(CC(=O)Nc2cc(S(=O)(=O)N3CCCCC3)ccc2Cl)CC1	56*	6	x	-4	2
Nc1ccc(Br)c2c1C(=O)c1ccccc1C2=O	x	9	9	x	-83
CC(=O)Nc1cccc(-c2cc(-c3c(Cl)cccc3Cl)no2)c1	357*	-3	8	0	0
Cc1ccc([C@H]2C(C(=O)O)=CC[C@@H](c3cccc(Cl)c3)N2S(=O)(=O)c2ccc(C)cc2)cc1	213*	x	x	7	-2
Oc1ccccc1-c1cc(-c2cccc(F)c2)n[nH]1	193*	3	13	2	12
CCCCCCOC(=O)c1ccccc1NC(=O)/C=C/C(=O)O	-1	2	67*	15	2
Cc1ccc(C)c(N2CCN(C(=O)CCc3nc(-c4ccccc4Cl)no3)CC2)c1	4	x	x	3	-8
COc1ccc(-c2nnc(SCc3nc4ccccc4s3)n2C(C)C)cc1	1	-3	4	4	45*
COc1ccccc1-c1sc2cc3c(cc2c1-c1ccc(OCCN2CCCCC2)cc1)OCO3	43*	100	x	8	16
Cc1ccc(N2CC(C(=O)N3CCC(C(=O)Nc4ccc(Br)cc4)CC3)CC2=O)cc1 (stereo unspecified)	1	45	1	0	0
CCCc1[nH]nc2c1C1(CCN(C(=O)OCc3ccccc3)CC1)C(C#N)=C(N)O2	0	-3	23	-5	-10
N#Cc1cc(Cl)c(N2CCOCC2)cc1C#N	-2	-2	0	7	x
O=C(C=Cc1ccco1)c1ccc([N+](=O)[O-])cc1	7	x	x	15	24
COc1cccc(-c2cc(C(F)(F)F)nc(-n3cncn3)n2)c1	-1	-4	1	-9	11
CN(C)C=NC(=S)Nc1ccc(F)cc1	x	x	x	x	-4
CCS(=O)(=O)N1CCC(C(=O)NC2CCCCC2)CC1	0	3	x	7	11
O=[N+]([O-])c1ccc(NN=Cc2cccc(O)c2)cc1	x	x	x	x	-2
COc1ccc(C2CC2C(=NO)c2ccccn2)cc1 (stereo unspecified)	x	x	x	x	7
SMILES	PfHsp40 rescue	Mtb betalactam	RecA intein inh	CCHF vOTU inh	Mtb hypoxia inh
Cc1cccc(Nc2nc(-c3ccccn3)cs2)n1	512*	96	-1	-3	8
CCOC(=O)C1=C(C)N=c2sc(=Cc3cccc([N+](=O)[O-])c3O)c(=O)n2C1c1ccc(OC)cc1OC (stereo unspecified)	x	x	x	x	41*
CN(Cc1ccc(Cl)s1)C(=O)CCl	8	100	43*	2	x
Cc1ccc2c(C)c3ccc4ccccc4c3c[n+]2c1	368*	x	x	-111	x
CCOC(=O)C1C2COc3ccccc3C2N2C(=O)c3cc(Cl)ccc3NC(=O)[C@@]12C (stereo partly specified)	x	x	x	x	-5
CC(OC(=O)c1cc2sccc2n1C)C(=O)NCC1CCCO1 (stereo unspecified)	106*	-3	1	-7	8
COc1cccc(NC(=O)C/C(C)=N/NC(=O)c2ccccc2Cl)c1	39*	53	1	-3	x
Cc1ccnc2nc(C(=O)Nc3nc4ccccc4s3)nn12	0	92	0	1	53*
Cc1cc(C(=O)NN=Cc2cccnc2)cs1	x	x	x	x	8
C=CCn1c(SCn2nnc3ccccc3c2=O)nnc1-c1ccc(Br)cc1	114*	1	-1	13	15
Cc1cccc(N=C/C(C(=O)C(F)(F)F)=C(\O)c2ccco2)c1	2	1	-1	6	11
O=C(c1c[nH]c(C(=O)C(Cl)(Cl)Cl)c1)c1ccccc1F	2	6	60*	-12	5
CC(=O)N(c1ccccc1)c1c(F)c(F)c(F)c(F)c1F	34*	0	-2	6	16
CC1(C)Cc2ccccc2C(NN=Cc2ccc(Cl)cc2)=N1	x	x	x	x	4
CC(=O)C(C(=N)N1CCN(C(c2ccccc2)c2ccccc2)CC1)=C(C)O	x	x	x	x	3
Cc1[nH]n(-c2ccc(Br)cc2)c(=O)c1/C=N/NC(=O)c1ccccc1	-2	100	11	14	x
Cc1ccsc1C=C(C(=O)c1ccc(OC(C)C)cc1)c1nc2ccccc2o1	x	x	x	x	-3
CCCCCCC(=O)NNC(=O)c1c(O)c2ccccc2n(CC)c1=O	4	3	3	8	-1
Cc1cccc(CSC(Nc2ccc(F)cc2)=C(C#N)C#N)c1	0	-3	53*	-11	5
C=C(C)COc1ccc(-c2[nH]ncc2-c2ccc(OC)cc2)c(O)c1	92*	2	-3	0	18
COc1ccccc1-c1nnc(SCc2nc3ccccc3s2)n1C	0	-7	2	9	1
COc1ccc(C(=O)NNC(=S)NC(=O)/C=C/c2cccs2)cc1	74*	99	3	9	-15
CCc1ccc([C@@H]2CC=C(C(=O)O)[C@H](c3ccc(Cl)cc3)N2S(=O)(=O)c2ccc(C)cc2)cc1	281*	5	x	22	x
CN(C)S(=O)(=O)Oc1cccc(C(=O)Nc2ccccc2Cl)c1	0	-3	x	-3	-1
NC(=O)CCC1NC(=O)C(Cc2ccc(O)cc2)NC(=O)c2cc([N+](=O)[O-])cc(F)c2OCCC(C(N)=O)NC1=O (stereo unspecified)	x	x	x	x	14
Nc1ccc(-n2c(N)c(C(=O)NCc3ccc4c(c3)OCO4)c3nc4ccccc4nc32)cc1	-1	0	1	12	-7
CN1CCN(C(=O)c2cc(COc3ccc(F)cc3Cl)on2)CC1c1ccccc1 (stereo unspecified)	139*	17	1	0	9
CCOC(=O)C1=C(C)N=C2SCCC(=O)N2C1c1ccc(OC)cc1 (stereo unspecified)	x	-11	4	x	-2
NC(=O)C1CC2(CC(c3cccc(NC(=O)CC(c4ccccc4)c4ccccc4)c3)=NO2)CN1C(=O)C1CCC(=O)N1 (stereo unspecified)	x	x	x	x	-9

Screening results as filed in PubChem.
